These results are taken from PubChem BioAssay AID1053193 (Broad Institute, 2014).

The source made the active and inactive calls.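 How the source made its calls: active means cell killing, with a fitted half-maximal concentration at or below twice the top valid dose tested; inconclusive means flat curve losing 30 to 70% signal, or unreliable fit; inactive means effect in the rising direction, plus the rest.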

The experiment can be described thus: viability loss in A549 lung cells – cell-based, CellTiter-Glo luminescence, 72 h, dry powder, cytotoxicity control, dose response (AID 1053193). Particulars: CellTiter-Glo ATP luminescence; series mostly up to 50 µM.
For `Cc1ccc(CSc2nc3[nH]ncc3c(=O)[nH]2)cc1`, the compound was called inactive.
With `OCc1ccc(-c2nn(Cc3ccccc3)c3ccccc23)o1` the entry was “inactive”; with `CCc1ccc(-n2c(=S)sc3c(=O)n(-c4ccccc4C)c(SCC(=O)O)nc32)cc1`, “inactive”; with `O=C(c1c(F)cccc1F)N(Cc1ccccc1)Cc1ccccc1`, “inactive”.
In the case of `COc1cc(CC2C(=O)Nc3ccccc32)cc(C)c1O` (stereo not given), the result was inactive.
Take `Cc1cc2ccccc2n1CCNC(=O)COc1ccc2ccccc2c1`: the compound was called inactive.
Take `Cc1cc2cc(CNC(=O)Nc3ccc(Cl)c(Cl)c3)ccc2n1C`: the call was inactive.
On to `Cc1cccc(NC(=O)NCc2ccc3c(c2)cc(C)n3C)c1`, for which the compound was classed as inactive.
As for `CNc1ccccc1C(C)(C)c1cc(-c2cccc(OC)c2)no1`, the call was inactive.
On to `Cc1ccc(S(=O)(=O)NCc2ccc3c(c2)cc(C)n3C)cc1`, for which the compound was classed as inactive.
On to `CCc1cccc2c1NC1(CCCC1)CC2C` (stereo not given), for which the compound was called inactive.
Take `O=C(O)C1CCN(c2nc(-c3ccccc3)c3cc(Br)ccc3n2)CC1`: the compound was classed as inactive.
With `Cc1cc2cc(CNC(=O)Nc3cccc(Cl)c3)ccc2n1C` the entry was “inactive”; with `Cc1cc(C)c(S(=O)(=O)NCCn2c(C)cc3ccccc32)c(C)c1`, “inactive”.
For `COc1ccc(Nc2ccccc2N)cc1`, the compound was classed as inactive.
